Test results published in ChEMBL document CHEMBL3988442, “University of Dundee, Small-Polar-MMV Screening Library” (2021).
The campaign covered roughly 66,000 compounds. About 960 (1.5%) showed an effect of 50% or more. Only a selection was taken, and strong results are over-represented in it overall.

Test system: Trypanosoma brucei
Experiment: Trypanosoma brucei 72 hour study
Assay type: functional, organism-based
Design: scale not given: in the data most compounds retested in dose-response had high values

O=C(COC[C@@]12CCC[C@@H]1CN(C1CCCC1)C2)N1CCCC1.O=C(O)C(F)(F)F
Percent Effect (30.3 µM, […]): -80.12%

CSc1ccc(CNC(c2ccccc2F)c2nccn2C)cc1.Cl (configuration not stated)
Percent Effect (10 µM): -81.16%

CN(C)C(=O)Cc1ccccc1NCc1cc(C#N)ccc1F
Percent Effect (30.3 µM, […]): -2.182%

CN(C)C(=O)Cc1ccccc1NCc1cccc2cccnc12
Percent Effect (30.3 µM, […]): 4.964%

CN(C)C(=O)Cc1ccccc1NCc1cccc(F)c1F
Percent Effect (30.3 µM, […]): 97.11%

CN(C)CCNC(=O)c1sccc1N(C)S(=O)(=O)c1ccc(Cl)cc1
Percent Effect (30 µM, 30.03 µM): -35.26%

COc1ccc(-c2ccccc2CCN)c(OC)c1OC
Percent Effect (30 µM, 30.03 µM): 106.1%

COc1ccc(-c2ccccc2CN)c(OC)c1
Percent Effect (30 µM, 30.03 µM): -56.26%

COc1ccc(-c2cc(CN)ccc2F)c(OC)c1OC
Percent Effect (30.3 µM, […]): -22.81%

CO[C@H]1CCN(Cc2ccoc2)C[C@@H]1Cc1ccccc1.O=C(O)C(F)(F)F
Percent Effect (30.3 µM, […]): -12.49%

C[C@@H]1C[C@@H]2CCN(C(=O)c3ccncn3)C[C@H]2O1
Percent Effect (30 µM, 30.03 µM): -27.33%

COc1cc(N2CCC3(CCCN(C(=O)c4cnccn4)C3)C2)ncn1.O=C(O)C(F)(F)F (configuration not stated)
Percent Effect (30 µM, 30.03 µM): -22.02%

O=C(NCCCO)c1cc(-c2ccc3c(c2)CCO3)n[nH]1
Percent Effect (30 µM, 30.03 µM): -14.14%

O=C(NCCCN1CCOCC1)c1cc(-c2ccc3c(c2)CCO3)n[nH]1
Percent Effect (30 µM, 30.03 µM): 57.45%

O=C(NCCN1CCOCC1)c1cc(-c2ccc3c(c2)CCO3)n[nH]1
Percent Effect (30 µM, 30.03 µM): 31.8%

O=C(NCc1nnc2n1CCCCC2)N(CC1CCOC1)C1CC1 (configuration not stated)
Percent Effect (30 µM, 30.03 µM): -56.14%

CNc1cc2c(nn1)CCN(C(=O)c1cccc3c1OCCO3)C2
Percent Effect (10 µM): -31.25%

COc1cccc(CN2CCC(CO)(Cc3ccc(Cl)cc3)CC2)c1O
Percent Effect (30.3 µM, […]): 102.9%

COc1ccc(CN2CCC(CO)(Cc3ccc(Cl)cc3)CC2)c(O)c1
Percent Effect (30.3 µM, […]): -63.01%

OCC1(Cc2ccc(Cl)cc2)CCN(Cc2ccccc2O)CC1
Percent Effect (30.3 µM, […]): -146.1%

CC(C)CNC(=O)[C@H]1C[C@@H]2CN(C(=O)Nc3ccc(F)cc3)C[C@H]1O2
Percent Effect (30 µM, 30.03 µM): -34.27%

CCS(=O)(=O)N1CCCC2(CCCN2Cc2cccc(F)c2)C1.O=C(O)C(F)(F)F (configuration not stated)
Percent Effect (30 µM, 30.03 µM): -82.26%

O=S(=O)(c1ccccc1)N1CCC2(CCCN2Cc2ccc(Cl)cc2)C1 (configuration not stated)
Percent Effect (30.3 µM, […]): 61.41%

O=S(=O)(c1ccccc1)N1CCC2(CCCN2Cc2cccc(F)c2)C1 (configuration not stated)
Percent Effect (30.3 µM, […]): 56.8%

O=S(=O)(c1ccccc1)N1CCC2(CCCN2Cc2ccccc2Cl)C1 (configuration not stated)
Percent Effect (30.3 µM, […]): 33.63%

O=C(O)C(F)(F)F.O=C(O)C(F)(F)F.O=S(=O)(c1ccccc1)N1CCC2(CCCN2Cc2cccnc2)C1 (configuration not stated)
Percent Effect (30.3 µM, […]): -446.5%

O=C(O)C(F)(F)F.O=S(=O)(c1ccccc1)N1CCC2(CCCN2Cc2cccc(Cl)c2)C1 (configuration not stated)
Percent Effect (30 µM, 30.03 µM): -34.57%

O=C(C1CC1)N1CCC2(CCN2Cc2ccc(F)cc2)C1.O=C(O)C(F)(F)F (configuration not stated)
Percent Effect (30.3 µM, […]): -12.66%

Cc1cccnc1CN1CC[C@H](Oc2cccc(F)c2)[C@@](C)(O)C1
Percent Effect (30.3 µM, […]): -17.61%

O=C1CC(NS(=O)(=O)c2ccc(Br)cc2)CN1 (configuration not stated)
Percent Effect (30 µM, 30.03 µM): -19.04%

CN(C(=O)CCc1ccncc1)C1CCCN(CCc2ccccc2)C1 (configuration not stated)
Percent Effect (30 µM, 30.03 µM): 2.42%

CN(C(=O)CSc1ccccn1)C1CCCN(CCc2ccccc2)C1 (configuration not stated)
Percent Effect (30 µM, 30.03 µM): 106.3%

CC(C)C(=O)NCC(=O)N(C)C1CCCN(CCc2ccccc2)C1 (configuration not stated)
Percent Effect (30.3 µM, […]): 1.246%

CCn1nccc1C(=O)NC(Cn1cccn1)C(C)(C)C (configuration not stated)
Percent Effect (30.3 µM, […]): -6.087%

Cn1cc(C(=O)NC(Cn2cccn2)C(C)(C)C)cn1 (configuration not stated)
Percent Effect (30.3 µM, […]): -4.857%

CC(C)(C)C(Cn1cccn1)NC(=O)c1ccco1 (configuration not stated)
Percent Effect (30.3 µM, […]): 101.2%

CC(CNC(=O)CCCn1cncn1)N1CCc2ccccc2C1 (configuration not stated)
Percent Effect (30 µM, 30.03 µM): -32.01%

CCCC(=O)Nc1sc(C(=O)OCC)c(C)c1C#N
Percent Effect (30 µM, 30.03 µM): 19.97%

Cc1sc(NC(=O)CN(C)S(C)(=O)=O)c(C#N)c1C
Percent Effect (30 µM, 30.03 µM): 51.13%

CCOC(=O)c1sc(NC(=O)CN(C)S(C)(=O)=O)c(C#N)c1C
Percent Effect (30 µM, 30.03 µM): -8.874%

Cl.O=C(Nc1nc2c(s1)CNCC2)NC1CCCC1
Percent Effect (30 µM, 30.03 µM): -50.11%

Cl.NC(C(=O)N1CCSc2ccccc2C1)c1ccccc1 (configuration not stated)
Percent Effect (30 µM, 30.03 µM): 1.138%

Cc1nn2c(-c3snnc3C)nnc2s1
Percent Effect (30 µM, 30.03 µM): -55.36%

COCCC(=O)N1CC2(CCN(Cc3cccc(Cl)c3)CC2)C1.O=C(O)C(F)(F)F
Percent Effect (30 µM, 30.03 µM): -25.19%

Cc1nnc(N2CC[C@H]3C[C@@H](C(=O)N4CCCC4)O[C@H]3C2)s1.O=C(O)C(F)(F)F
Percent Effect (30.3 µM, […]): -391.5%

O=C(Nc1ccc(OC2CCCC2)cc1)C1CCCN1c1nccs1 (configuration not stated)
Percent Effect (30.3 µM, […]): 83.44%

O=C(Nc1cccc(F)c1)C1CCCN1c1nccs1 (configuration not stated)
Percent Effect (30.3 µM, […]): 1.599%

O=C1NCc2ccc(NC(=O)C3CCCN3c3nccs3)cc21 (configuration not stated)
Percent Effect (30 µM, 30.03 µM): 23.55%

O=C(N1CCOCC1)[C@@]12CCO[C@@H]1CCN(CC1CCCC1)C2.O=C(O)C(F)(F)F
Percent Effect (30 µM, 30.03 µM): -11.27%

CN(Cc1cccc(F)c1)C(=O)CS(=O)(=O)Cc1c(Cl)cccc1Cl
Percent Effect (30.3 µM, […]): 83.04%

CN(Cc1cccc(F)c1)C(=O)CS(=O)(=O)Cc1ccc(Cl)c(Cl)c1
Percent Effect (30.3 µM, […]): 45.42%

Cc1ccccc1CS(=O)(=O)CC(=O)N(C)Cc1cccc(F)c1
Percent Effect (30.3 µM, […]): -71.65%

CCOc1nnc(CN(C)CC2CCCN2c2cccnn2)s1 (configuration not stated)
Percent Effect (30 µM, 30.03 µM): 2.197%

O=C(O)C(F)(F)F.O=C(O)C(F)(F)F.O=C(c1cnc2n1CCN(Cc1ccccc1)C2)N1CCCC1
Percent Effect (30.3 µM, […]): -305.8%

NC1CCN(C2CCN(c3ccc(-c4ccco4)cc3)CC2)CC1
Percent Effect (30.3 µM, […]): -49.5%

COc1ccc(N2CCC(N3CCOC(C(F)(F)F)C3)CC2)cc1 (configuration not stated)
Percent Effect (30 µM, 30.03 µM): -19.82%

CNC1CCN(C2CCN(c3ccc(-c4ccco4)cc3)CC2)CC1
Percent Effect (30.3 µM, […]): 100.1%

O=C(O)c1ccccc1C1CCN(C2CCN(c3ccccc3)CC2)C1 (configuration not stated)
Percent Effect (30.3 µM, […]): -16.4%

NCC1CCN(C2CCN(c3ccc(-c4ccco4)cc3)CC2)C1 (configuration not stated)
Percent Effect (30.3 µM, […]): 100.4%

CCc1cccc(N2CCC(NC(=O)c3ccco3)CC2)c1
Percent Effect (10 µM): -6.636%
Percent Effect (30.3 µM, […]): -4.063%

Cn1cc(CN2CCc3onc(C(=O)N4CCCC4)c3C2)cn1.O=C(O)C(F)(F)F
Percent Effect (30.3 µM, […]): -19.54%
